Screening results from PubChem BioAssay.
This is a sample that favours compounds with a hit; in the whole collection about 1.3% have one here.
VACV Venus inh: vaccinia inhibition (Venus reporter). Vaccinia virus Venus reporter expression, fluorescence. Potency, µM (top dose mostly 36.5 µM), without a hit: top-dose activity change, negative = inhibition, most hits filed as inhibitors. actives 0.46% (n = 330,000); calls by dose curve; tested in A549 cells; also: nearly all actives have a fitted effect of over 30% in size
TbPYK inhibitor: inhibitors of Trypanosoma brucei pyruvate kinase | Q57TT1 | TbPYK enzyme, Kinase-Glo Plus ATP luminescence, 45 min | Potency, µM (titrated, usually from 76.8 µM), for inactives: at the top dose activity, negative = inhibition, usual class: inhibitors | actives 0.12% (n = 410,000) | AID 624173; also: nearly all actives have a fitted effect of over 50% in size
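Activity of T. brucei pyruvate kinase was followed by Kinase-Glo Plus luminescence after the enzyme reacted 45 min at room temperature with 130 uM ADP (final) and substrate. Test compounds were added before ADP at multiple concentrations.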
LmPK inhibitor: blocks Leishmania mexicana pyruvate kinase activity | Q27686 | purified LmPK, Kinase-Glo ATP luminescence, 1 h | Potency, µM (doses to about 57.5 µM), for the others: at the top dose activity change, negative = inhibition, usual class: inhibitors | actives 0.37% (n = 290,000) | AID 1721
Target sequence (Q27686 whole entry, looked up): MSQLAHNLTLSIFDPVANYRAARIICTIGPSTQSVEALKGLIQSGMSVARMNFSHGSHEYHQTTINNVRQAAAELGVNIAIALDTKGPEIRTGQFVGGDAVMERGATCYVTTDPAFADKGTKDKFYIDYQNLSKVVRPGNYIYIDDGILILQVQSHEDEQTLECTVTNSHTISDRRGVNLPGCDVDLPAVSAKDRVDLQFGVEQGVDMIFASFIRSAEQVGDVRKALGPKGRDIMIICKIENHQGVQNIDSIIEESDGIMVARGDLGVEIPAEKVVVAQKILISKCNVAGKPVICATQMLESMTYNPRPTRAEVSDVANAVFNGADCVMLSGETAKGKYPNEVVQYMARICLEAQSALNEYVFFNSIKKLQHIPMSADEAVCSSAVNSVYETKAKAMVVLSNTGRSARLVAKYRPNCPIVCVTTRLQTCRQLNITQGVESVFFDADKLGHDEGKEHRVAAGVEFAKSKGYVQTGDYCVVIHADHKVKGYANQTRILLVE
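Purified LmPK (0.1 nM) converted ADP (0.1 mM) to ATP with PEP (0.5 mM) in imidazole buffer pH 7.2 with KCl and MgCl2, 1 h at room temperature. ATP was read by Kinase-Glo luminescence; data normalized to uninhibited and no-enzyme controls.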
AMA1 RON2 block: disrupts binding of P. falciparum AMA1 to RON2; AlphaScreen AMA1-biotinylated RON2 peptide binding; Potency, µM (highest dose often 58.2 µM), for inactives: at the highest dose activity change, negative = inhibition, most hits filed as inhibitors; actives 0.2% (n = 360,000); AID 720542;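 also: 0% = vehicle wells and -100% = peptide control; nearly all actives have a fitted effect of over 45% in size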
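AMA1 (3D7) with his tag at 25 nM final met compounds first, then biotinylated RON2 peptide at 25 nM; detection used donor plus acceptor beads, 10 µg/mL apiece, read by AlphaScreen after 30 min at room temperature.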
VACV mCherry inh: inhibitors of vaccinia virus infection (mCherry reporter signal). Vaccinia virus mCherry reporter infection, fluorescence. AID 720579. actives 0.63% (n = 310,000). Potency, µM (highest dose often 36.5 µM), for the others: top-dose activity change, negative = inhibition, actives largely listed as inhibitors; calls by dose curve; tested in A549 cells; also: nearly all actives have a fitted effect of over 35% in size
RE007 growth inh: less growth of the S. pombe RE007 Vpr strain; actives 0.21% (n = 360,000); AID 651644; Potency, µM (highest dose often 92.2 µM), for the others: top-dose activity change, negative = less growth, hits mostly inhibitors; S. pombe RE007 Vpr strain, BacTiter-Glo ATP luminescence, 24 h; active = well fitted falling curve with a large enough effect; inconclusive = small, poorly fitted or top-dose-only effect; inactive = no such curve, though single readings can be large or run the other way; also: nearly all actives have a fitted effect of over 50% in size
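Fission yeast strain RE007, carrying one chromosomally integrated HIV-1 vpr copy, was seeded at OD 0.01 in PMG+AL medium with 23 nL pinned compound. After 24 h at 30 °C and 99% humidity, viability was read by BacTiter-Glo luminescence.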
* hit, by the source's call; i = inactive; ? = inconclusive; . = not tested or not shown; [ ] = dose if it differs, or a comment. Unless noted, calls follow the shape of the dose curve; as a rule, active = well fitted curve in the direction sought with a large enough effect; inconclusive = small, poorly fitted or top-dose-only effect, or another doubt; inactive = no such curve, though single readings can be large; an effect the other way counts as inactive or inconclusive. Unless noted, % is scaled to controls: 0 for no effect and ±100 for the full control effect; potency is read from the fitted curve at half-maximal effect.

SMILES	VACV Venus inh	TbPYK inhibitor	LmPK inhibitor	AMA1 RON2 block	VACV mCherry inh	RE007 growth inh
CC[C@@H](C)[C@@H](N)C1=N[C@H](C(=O)N[C@@H](CC(C)C)C(=O)N[C@@H](CCC(=O)O)C(=O)N[C@@H](C(=O)N[C@@H]2CCCCNC(=O)[C@@H](CC(N)=O)NC(=O)[C@@H](CC(=O)O)NC(=O)[C@@H](Cc3cnc[nH]3)NC(=O)[C@@H](Cc3ccccc3)NC(=O)[C@@H]([C@H](C)CC)NC(=O)[C@@H](CCCN)NC2=O)[C@@H](C)CC)CS1	?	.	.	.	i	.
CC1(O)CCC2C3CCC4=CC(=O)CCC4(C)C3(F)C(O)CC21C (centres undefined)	.	-3%	.	.	.	.
COc1ccc(C(=O)N2CCN(c3ccccc3OC)CC2)cc1	.	-5%	9%	-4%	.	-10%
CC(C)/C=C1\CC/C(=C\c2ccc(N(C)C)cc2)C1=O	1%	-2%	-4%	10%	i	?
Cc1ccc(CNCc2c(C(=O)O)n(Cc3ccc(C)cc3)c3cc(C)ccc23)cc1	?	-3%	.	.	11µM*	.
COc1ccccc1N1CCN(C(=O)c2ccc(C(C)(C)C)cc2)CC1	10µM*	?	2%	-8%	11µM*	-21%
COc1cc(C(=O)Nc2ccc(O)cc2)ccc1OC(C)=O	-2%	0%	?	14%	-6%	1%
CCCCn1nnc(NC(=S)NC(=O)c2cccs2)n1	2.2µM*	-4%	-9%	26%	?	.
COc1cccc(-c2cn3nc(C)c(C)nc3n2)c1	-15%	-28%	13µM*	12%	-1%	?
Cc1ccc2nc(-c3ccc(C)c(NC(=O)COc4ccc(Cl)cc4)c3)oc2c1	-10%	.	.	.	20%	.
O=Nc1c(O)c2ccccc2c2ccccc12	10µM*	0%	.	6%	?	45µM*
CCOc1ccc(N=Cc2c(C)[nH]n(-c3nc4ccccc4[nH]3)c2=O)cc1	3%	?	22µM*	56%	-12%	4µM*
COc1ccc(OCCNc2cc(N3CCOCC3)ccc2[N+](=O)[O-])cc1	?	7%	4%	-16%	11µM*	3%
O=C(Nc1ccc(Cl)cc1Cl)c1cccc(N2C(=O)C=CC2=O)c1	-25%	?	12%	-14%	i	1.3µM*
COc1ccc(-c2nnc(Sc3nc4ccccc4o3)c3ccccc23)cc1	11µM*	-8%	4%	-12%	8.9µM*	6%
O=C1CC(N2CCC(c3nc4ccccc4o3)CC2)C(=O)N1c1cc(Cl)cc(Cl)c1 (centres undefined)	.	-14%	17%	-10%	.	28µM*
NC(=O)[C@@H]1CCCN1C(=O)CCN1Cc2ccccc2OC(c2ccccc2F)C1 (some centres undefined)	-7%	.	.	.	-11%	.
Cc1cc(=O)[nH]c2nc(N)ccc12	-3%	.	.	.	-13%	.
Nc1cccc(S(=O)(=O)N2CCOCC2)c1	-6%	.	.	.	-10%	.
COc1ccc(N2C(=O)CC(N3CCC(n4c(=O)[nH]c5ccccc54)CC3)C2=O)cc1 (centres undefined)	.	0%	0%	-4%	.	28µM*
CCN(CC)c1ccccc1	-1%	1%	.	8%	i	1%
O=C(/C=C\Nc1ccccn1)c1ccc(Cl)cc1	-13%	-15%	13µM*	3%	-14%	-19%
CCOc1cc(/C=N/NC(=O)c2ccc(CN3CCOCC3)cc2)ccc1OC	-15%	5%	1%	-3%	i	3%
O=c1ccc2ccccc2c2ccccc12	-5%	-2%	.	8%	10%	?
Cc1nc2ccccc2nc1CN1CCOc2ccc(C(C)(O)COc3ccccc3)cc2C1 (centres undefined)	-18%	.	.	.	-23%	.
SMILES	VACV Venus inh	TbPYK inhibitor	LmPK inhibitor	AMA1 RON2 block	VACV mCherry inh	RE007 growth inh
Cc1cccc(OCCNc2cc(N3CCN(CCO)CC3)ccc2[N+](=O)[O-])c1	?	4%	3%	?	10µM*	4%
CCOc1cccc(C=Nc2cc(C)cc(C)c2O)c1O	.	-11%	22µM*	81%	.	3%
O=C1c2ccccc2-c2onc3ccc(N4CCCC4)c1c23	.	-6%	-26%	?	.	?
O=C(Nc1ccn(CCCNCC(c2ccccc2)c2ccccc2)c(=O)n1)OCc1ccccc1	11µM*	1%	.	-12%	13µM*	-14%
O=C1CCCC(=O)N1c1ccc(O)cc1	.	5%	-9%	3%	.	11%
Cc1cc(C)nc(SCc2ccc(C(=O)NNC(=O)Nc3cccc(Cl)c3)cc2)n1	11µM*	-5%	-4%	59%[11.6 µM]	14µM*	4%
Oc1ccc2ccccc2c1N=Nc1ccccc1F	.	0%	-5%	10µM*	.	-15%
CCc1ccc(C(=O)COC(=O)C(Cc2c[nH]c3ccccc23)NC(=O)c2ccc(CC)cc2)cc1 (centres undefined)	-10%	-1%[15.4 µM]	.	.	-18%	.
Cc1ccc(CN2CCN(/N=C/c3ccccc3)CC2)cc1	-4%	-10%	0%	-26%	?	-1%
NC(=S)NN=C1CCCCCCCCC1	?	-9%	.	17%	20µM*	5%
CN1c2ccccc2N(C)C1(C)c1ccccc1	30%	?	-27%	?	40%	-13%
C=C[C@H]1CN2CC[C@H]1C[C@H]2[C@H](OC(=O)OCC)c1ccnc2ccc(OC)cc12	-14%	.	.	.	-17%	.
CCOc1cc(/C=C/C(=O)c2ccc(OC)c(CN3CCOCC3)c2)cc(Br)c1O	184%	0%	0%	-12%	11µM*	-8%
CC(O)C1C=CC=CC(=O)OC2CC3OC4C5OC5(C)CCC4(COC(=O)C4OC4(C)C(O)CO1)C2(C)C31CO1 (centres undefined)	.	-2%	.	-1%	.	0%
c1ccc(-c2nnc(SCc3nnc(-c4cccs4)o3)o2)cc1	7.1µM*	-9%	2%	-5%	.	-6%
Cc1ccccc1-c1ccc2n1Cc1cnnn1-c1ccccc1-2	-24%	1%	.	25µM*	-7%	2%
O=C1CCC[C@@H]2C[C@@]3(C[C@@H]4CCN1[C@H]24)Nc1cc([N+](=O)[O-])ccc1NC3=NCc1ccccc1	-29%	.	.	.	-11%	.
CCCCCCCCCCCCCCCC[N+](C)(C)CCN(Cc1ccc(OC)cc1)c1ncccn1	13µM*	-10%	.	-1%	?	?
COC(=O)N1C/C=C\C(c2ccc(OC)cc2)N(Cc2ccc(F)cc2)C(=O)C1 (centres undefined)	-22%	0%	8%	69%	-19%	2%
O=C(NCc1cccnc1)c1cnn(-c2ncc3c(n2)-c2ccccc2CCC3)c1C1CC1	-9%	.	.	.	-16%	.
COc1ncnc2c1ncn2CCCNCC(c1ccccc1)c1ccccc1	-13%	4%	.	8%	-13%	-12%
